Records with an inconclusive call do not appear. A call without a number means that no potency is given here. Active and inactive are the calls of the source. Calls come from the whole dose curve; as a rule, active = well fitted curve in the direction sought with a large enough effect; inconclusive = small, poorly fitted or top-dose-only effect, or another doubt; inactive = no such curve, though single readings can be large; an effect the other way counts as inactive or inconclusive.
assay: qHTS of pediatric cancer cell lines to identify multiple opportunities for drug repurposing: Primary screen for control Hh wild type fibroblast cells (AID 1347106); details: Hh wild-type fibroblast viability, CellTiter-Glo luminescence, 48 h; series mostly up to 46 µM;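 note: a drop in luminescence marks cytotoxicity and a rise apparent proliferation; nearly all actives have a fitted effect of over 55% in size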
Procedure, shortened: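 Viability after 48 h compound treatment at 37C, 500-1,000 cells/well, read as ATP luminescence with CellTiter-Glo. Primary screens used 11-point (MIPE, 0.78 nM-46 µM) or 8-point (NPC, 0.59 nM-46 µM) final concentrations; follow-up screens used 11-point dilutions.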

Row | SMILES | outcome
1 | C[C@]12CC[C@H]3[C@@H](CCC4=CC(=O)CC[C@@H]43)[C@@H]1CC[C@@H]2OC(=O)CCC1CCCCC1 | inactive
2 | O=C1OC(CCN2CCCCC2)OC1(c1ccccc1)c1ccccc1 (configuration not stated) | inactive
3 | CCC1(c2ccc(N)cc2)CCC(=O)NC1=O (configuration not stated) | inactive
4 | CCOC(=O)CC(SP(=S)(OC)OC)C(=O)OCC (configuration not stated) | inactive
5 | c1ccc(CN2CCNCC2)cc1 | inactive
6 | CN1CC[C@]23c4c5ccc(O)c4O[C@H]2[C@@H](O)CC[C@H]3[C@H]1C5 | inactive
7 | Nc1ccccc1C(=O)O | inactive
8 | O=c1oc2ccccc2c(O)c1Cc1c(O)c2ccccc2oc1=O | inactive
9 | Cc1ncsc1CCCl | inactive
10 | CC(Cc1ccccc1)N(C)Cc1ccco1 (configuration not stated) | inactive
11 | O=C1CN=C(c2ccccc2)c2cc([N+](=O)[O-])ccc2N1 | inactive
12 | CCC1(c2ccccc2)C(=O)N(COC)C(=O)N(COC)C1=O | inactive
13 | CC(C(=O)c1ccccc1)N(C)C (configuration not stated) | inactive
14 | CC(C)c1cccc(C(C)C)c1O | inactive
15 | C[C@]12CC[C@@H]3c4ccc(OC(=O)N(CCCl)CCCl)cc4CC[C@H]3[C@@H]1CC[C@@H]2OP(=O)(O)O | inactive
16 | C[C@]12CC[C@H]3[C@@H](CCC4=CC(=O)CC[C@@H]43)[C@@H]1CC[C@@H]2OC(=O)CCc1ccco1 | inactive
17 | CC(C)(C)NCC(O)c1cc(Cl)c(N)c(C(F)(F)F)c1 (configuration not stated) | inactive

assay: qHTS of pediatric cancer cell lines to identify multiple opportunities for drug repurposing: Primary screen for Rh30 cells (AID 1347107); details: Rh30 rhabdomyosarcoma viability, CellTiter-Glo luminescence, 48 h; series mostly up to 46 µM; note: nearly all actives have a fitted effect of over 75% in size
Procedure, shortened: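 Cells (500-1,000/well) rested 5 h, then received compounds for 48 h; metabolically active cells were measured by CellTiter-Glo luminescence. Final concentrations spanned up to 46 µM (MIPE, 11-point) or 0.59 nM-46 µM (NPC, 8-point) in primary screens, 11-point in follow-ups.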

Row | SMILES | outcome
18 | Nc1ccccc1 | inactive
19 | CCN[C@@H](C)Cc1ccccc1 | inactive
20 | CNCC(=O)c1ccc(O)c(O)c1 | inactive
21 | COP(=S)(OC)Oc1ccc(SC)c(C)c1 | inactive
22 | Clc1cccc(SC2CCNCC2)n1 | inactive
23 | CC(C)c1c(CN(C)C(C)Cc2ccccc2)n(C)n(-c2ccccc2)c1=O (configuration not stated) | inactive
24 | COc1ccc2c3c1O[C@H]1[C@H](O)CC[C@H]4[C@@H](C2)N(C)CC[C@@]341 | inactive
25 | CCN[C@H](C)Cc1cccc(C(F)(F)F)c1 | inactive
26 | COc1cccc([C@@]2(O)CCCC[C@@H]2CN(C)C)c1 | inactive
27 | COC1CC(=C(c2cccs2)c2cccs2)C[N+](C)(C)C1 (configuration not stated) | inactive
28 | C#C[C@]1(O)CC[C@H]2[C@@H]3CCC4=CC(=O)CC[C@]4(C)[C@H]3CC[C@@]21C | inactive
29 | CCN[C@@H](C)Cc1cccc(C(F)(F)F)c1 | inactive
30 | COc1cc(CC(C)N)cc(OC)c1OC (configuration not stated) | inactive
31 | C=CCC1([C@H](C)CCC)C(=O)NC(=O)NC1=O | inactive
32 | O=C1c2ccccc2C(=O)C1C(=O)C(c1ccccc1)c1ccccc1 | inactive
33 | NC(=O)CS(=O)C(c1ccccc1)c1ccccc1 (configuration not stated) | inactive
34 | ClCCN1CCCC1 | inactive
35 | CC(C)NC(C)C | inactive
36 | CC(=O)C1CCOC1=O (configuration not stated) | inactive
37 | CNC(C)(C)Cc1ccccc1 | inactive

Row | SMILES | outcome
38 | CN1C(=O)CCS(=O)(=O)C1c1ccc(Cl)cc1 (configuration not stated) | inactive
39 | O=C1OC(c2ccc(O)c(S(=O)(=O)O)c2)(c2ccc(O)c(S(=O)(=O)O)c2)c2c(Br)c(Br)c(Br)c(Br)c21 | inactive
40 | CN1C(=O)NC(=O)C(C)(C2=CCCCC2)C1=O (configuration not stated) | inactive
41 | C[C@]12CC[C@H]3[C@@H](CCC4=CC(=O)CC[C@@H]43)[C@@H]1CC[C@@H]2OC(=O)CCC1CCCCC1 | inactive
42 | O=C1OC(CCN2CCCCC2)OC1(c1ccccc1)c1ccccc1 (configuration not stated) | inactive
43 | CCC1(c2ccc(N)cc2)CCC(=O)NC1=O (configuration not stated) | inactive
44 | CCOC(=O)CC(SP(=S)(OC)OC)C(=O)OCC (configuration not stated) | inactive
45 | c1ccc(CN2CCNCC2)cc1 | inactive
46 | CN1CC[C@]23c4c5ccc(O)c4O[C@H]2[C@@H](O)CC[C@H]3[C@H]1C5 | inactive
47 | Nc1ccccc1C(=O)O | inactive
48 | O=c1oc2ccccc2c(O)c1Cc1c(O)c2ccccc2oc1=O | inactive
49 | Cc1ncsc1CCCl | inactive
50 | CC(Cc1ccccc1)N(C)Cc1ccco1 (configuration not stated) | inactive
51 | O=C1CN=C(c2ccccc2)c2cc([N+](=O)[O-])ccc2N1 | inactive
52 | CCC1(c2ccccc2)C(=O)N(COC)C(=O)N(COC)C1=O | inactive
53 | CC(C(=O)c1ccccc1)N(C)C (configuration not stated) | inactive
54 | CC(C)c1cccc(C(C)C)c1O | inactive
55 | C[C@]12CC[C@@H]3c4ccc(OC(=O)N(CCCl)CCCl)cc4CC[C@H]3[C@@H]1CC[C@@H]2OP(=O)(O)O | inactive
56 | C[C@]12CC[C@H]3[C@@H](CCC4=CC(=O)CC[C@@H]43)[C@@H]1CC[C@@H]2OC(=O)CCc1ccco1 | inactive
57 | CC(C)(C)NCC(O)c1cc(Cl)c(N)c(C(F)(F)F)c1 (configuration not stated) | inactive

assay: qHTS of pediatric cancer cell lines to identify multiple opportunities for drug repurposing: Primary screen for Rh41 cells (AID 1347108); details: Rh41 rhabdomyosarcoma viability, CellTiter-Glo luminescence, 48 h; series mostly up to 46 µM;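 note: luminescence drop marks cytotoxic hits; nearly all actives have a fitted effect of over 70% in size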
Procedure, shortened: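 Phenotypic viability qHTS, 48 h compound exposure, CellTiter-Glo luminescence read-out; multi-concentration dosing so that potency and efficacy derive directly from the primary screen's curves.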

Row | SMILES | Potency
58 | Nc1ccccc1 | inactive
59 | CCN[C@@H](C)Cc1ccccc1 | inactive
60 | CNCC(=O)c1ccc(O)c(O)c1 | inactive
61 | COP(=S)(OC)Oc1ccc(SC)c(C)c1 | inactive
62 | Clc1cccc(SC2CCNCC2)n1 | inactive
63 | CC(C)c1c(CN(C)C(C)Cc2ccccc2)n(C)n(-c2ccccc2)c1=O (configuration not stated) | inactive
64 | COc1ccc2c3c1O[C@H]1[C@H](O)CC[C@H]4[C@@H](C2)N(C)CC[C@@]341 | inactive
65 | CCN[C@H](C)Cc1cccc(C(F)(F)F)c1 | inactive
66 | COc1cccc([C@@]2(O)CCCC[C@@H]2CN(C)C)c1 | inactive
67 | COC1CC(=C(c2cccs2)c2cccs2)C[N+](C)(C)C1 (configuration not stated) | inactive
68 | C#C[C@]1(O)CC[C@H]2[C@@H]3CCC4=CC(=O)CC[C@]4(C)[C@H]3CC[C@@]21C | inactive
69 | CCN[C@@H](C)Cc1cccc(C(F)(F)F)c1 | inactive
70 | COc1cc(CC(C)N)cc(OC)c1OC (configuration not stated) | inactive
71 | C=CCC1([C@H](C)CCC)C(=O)NC(=O)NC1=O | inactive
72 | O=C1c2ccccc2C(=O)C1C(=O)C(c1ccccc1)c1ccccc1 | inactive
73 | NC(=O)CS(=O)C(c1ccccc1)c1ccccc1 (configuration not stated) | inactive
74 | ClCCN1CCCC1 | inactive
75 | CC(C)NC(C)C | inactive
76 | CC(=O)C1CCOC1=O (configuration not stated) | inactive
77 | CNC(C)(C)Cc1ccccc1 | inactive

Row | SMILES | Potency
78 | CN1C(=O)CCS(=O)(=O)C1c1ccc(Cl)cc1 (configuration not stated) | inactive
79 | O=C1OC(c2ccc(O)c(S(=O)(=O)O)c2)(c2ccc(O)c(S(=O)(=O)O)c2)c2c(Br)c(Br)c(Br)c(Br)c21 | inactive
80 | CN1C(=O)NC(=O)C(C)(C2=CCCCC2)C1=O (configuration not stated) | inactive
81 | C[C@]12CC[C@H]3[C@@H](CCC4=CC(=O)CC[C@@H]43)[C@@H]1CC[C@@H]2OC(=O)CCC1CCCCC1 | inactive
82 | O=C1OC(CCN2CCCCC2)OC1(c1ccccc1)c1ccccc1 (configuration not stated) | inactive
83 | CCC1(c2ccc(N)cc2)CCC(=O)NC1=O (configuration not stated) | inactive
84 | CCOC(=O)CC(SP(=S)(OC)OC)C(=O)OCC (configuration not stated) | inactive
85 | c1ccc(CN2CCNCC2)cc1 | inactive
86 | CN1CC[C@]23c4c5ccc(O)c4O[C@H]2[C@@H](O)CC[C@H]3[C@H]1C5 | inactive
87 | Nc1ccccc1C(=O)O | inactive
88 | O=c1oc2ccccc2c(O)c1Cc1c(O)c2ccccc2oc1=O | inactive
89 | Cc1ncsc1CCCl | inactive
90 | CC(Cc1ccccc1)N(C)Cc1ccco1 (configuration not stated) | inactive
91 | O=C1CN=C(c2ccccc2)c2cc([N+](=O)[O-])ccc2N1 | inactive
92 | CCC1(c2ccccc2)C(=O)N(COC)C(=O)N(COC)C1=O | inactive
93 | CC(C(=O)c1ccccc1)N(C)C (configuration not stated) | inactive
94 | CC(C)c1cccc(C(C)C)c1O | inactive
95 | C[C@]12CC[C@@H]3c4ccc(OC(=O)N(CCCl)CCCl)cc4CC[C@H]3[C@@H]1CC[C@@H]2OP(=O)(O)O | inactive
96 | C[C@]12CC[C@H]3[C@@H](CCC4=CC(=O)CC[C@@H]43)[C@@H]1CC[C@@H]2OC(=O)CCc1ccco1 | inactive
97 | CC(C)(C)NCC(O)c1cc(Cl)c(N)c(C(F)(F)F)c1 (configuration not stated) | inactive
